# High-throughput results deposited in PubChem by Broad Institute.
# Compounds with a hit are over-represented: about 6.7% of the library has one in this group of screens.
# C diff HTS: C. difficile growth inhibitors, primary screen, HTS | Clostridium difficile clinical isolate growth, OD600, 24 h; hits give low values | AID 1259249, 2017 | growth activity, negative = inhibition, % at 16 µg/mL (by protocol) | 86,000 tested, 0.25% active;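 active means mean growth activity at or below -80% and every replicate also at or below -80%; inconclusive means mean at or below -80% but some replicate above -80%; inactive means mean growth activity above -80%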
# Pf Dd2 growth: P. falciparum Dd2 growth inhibitors, primary screen, SYBR Green fluorescence, single dose replicates | 72 h; hits give low values | activity change, % at 10 µM | 94,000 tested, 2.3% active; in the data active means activity change below about -80%; inconclusive means no clear call, values can overlap the other calls
# T cruzi growth: T. cruzi intracellular proliferation inhibitors, primary screen, cell-based, beta-gal Tulahuen parasites, NIH3T3 host, luminescence; inhibition, % at 8.34 µM; 77,000 tested, 5.9% active; T. cruzi beta-gal in NIH3T3, GalScreen luminescence, 90 h;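 active means mean inhibition above about 93%, with at least 55% of replicates each passing it, limit read from the data, passing the limit was not always enough; inconclusive means only one of those two conditions holds; inactive means neither condition holds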
# Hits are given with their value; 0 = inactive; ? = inconclusive; - = not tested or not shown.
SMILES,C diff HTS,Pf Dd2 growth,T cruzi growth
C[C@@H]1CCCCO[C@H](CN(C)C(=O)Nc2ccccc2)[C@@H](C)CN([C@@H](C)CO)C(=O)c2cc(NS(=O)(=O)c3ccc(Cl)cc3)ccc2O1,0,-89.5,0
Cc1noc(C)c1S(=O)(=O)Nc1ccc2c(c1)C(=O)N([C@@H](C)CO)C[C@H](C)[C@@H](CN(C)S(C)(=O)=O)O2,0,0,0
C[C@@H]1CN([C@@H](C)CO)C(=O)c2cc(NC(=O)c3ccccc3)ccc2O[C@@H](C)CCCCO[C@H]1CN(C)C(=O)Nc1cccc2ccccc12,0,-81,0
COCC#Cc1ccc2c(c1)O[C@@H](CN(C)Cc1ccccc1F)[C@@H](C)CN([C@H](C)CO)S2(=O)=O,0,0,0
COc1ccc(S(=O)(=O)N(C)C[C@@H]2Oc3ccc(NS(=O)(=O)c4ccc(Cl)cc4)cc3C(=O)N([C@@H](C)CO)C[C@H]2C)cc1,-,0,0
C[C@@H]1CN([C@H](C)CO)C(=O)c2cc(NC(=O)Nc3ccc4c(c3)OCO4)ccc2O[C@@H](C)CCCCO[C@@H]1CN(C)S(=O)(=O)c1cccs1,0,-92,0
O=S(=O)(c1ccccc1)N1CCCCN2[C@H](CO)[C@H](c3ccc(C#Cc4ccccc4)cc3)[C@H]2C1,0,0,0
O=C(C[C@@H]1C[C@H]2c3cc(NC(=O)Nc4ccccc4F)ccc3O[C@H]2[C@H](CO)O1)NCc1ccccn1,0,0,-
COCC#Cc1ccc2c(c1)O[C@@H](CN(C)Cc1cccnc1)[C@@H](C)CN([C@@H](C)CO)S2(=O)=O,0,0,0
COc1cccc(S(=O)(=O)N[C@H]2C=C[C@H](CC(=O)NCc3ccccc3)O[C@@H]2CO)c1,0,0,0
Cc1ccc(S(=O)(=O)Nc2ccc3c(c2)C(=O)N([C@@H](C)CO)C[C@@H](C)[C@@H](CN(C)S(C)(=O)=O)OCCCC[C@@H](C)O3)cc1,0,0,0
O=C(Nc1ccc(C(F)(F)F)cc1)N1[C@@H]2CNC[C@H]1C2c1ccc(-c2ccc(F)cc2)cc1 (stereo not given in full),-99,0,-
COc1ccc(NC(=O)Nc2ccc3c(c2)C(=O)N([C@H](C)CO)C[C@@H](C)[C@@H](CN(C)CC2CCCCC2)OCCCC[C@H](C)O3)cc1,0,0,0
O=C(Nc1ccc2c(c1)[C@@H]1C[C@@H](CC(=O)N3CCc4ccccc4C3)O[C@@H](CO)[C@@H]1O2)NC1CCCC1,0,0,-
C[C@@H]1CCCCO[C@H](CN(C)C(=O)Nc2ccc(C(F)(F)F)cc2)[C@@H](C)CN([C@H](C)CO)C(=O)c2cc(NC(=O)C3CCCCC3)ccc2O1,0,-84,0
CO[C@@H]1CN(C)C(=O)c2ccc(NC(=O)c3cnccn3)cc2OC[C@@H](C)N(C(C)=O)C[C@@H]1C,0,0,0
CCS(=O)(=O)Nc1ccc2c(c1)C(=O)N(C)[C@@H]1CC[C@H](CC(=O)OC)O[C@@H]1CO2,0,0,0
O=C(C[C@@H]1C[C@@H]2c3cc(NC(=O)Nc4ccccc4F)ccc3O[C@@H]2[C@H](CO)O1)NC1CCCCC1,0,0,0
C[C@H]1CN([C@@H](C)CO)C(=O)Cc2cc(NS(=O)(=O)c3ccc(Cl)cc3)ccc2O[C@@H]1CN(C)Cc1ccc(C(=O)Nc2ccccc2N)cc1,0,-85,-
COc1ccc(CN2CC3(CN(C(=O)Cc4ccccc4)C3)c3c([nH]c4cc(OC)ccc34)[C@H]2CO)cc1,0,-89,-
COc1ccccc1C(=O)Nc1ccc2c(c1)OC[C@@H](C)N(C)C[C@@H](C)[C@@H](OC)CN(C)C2=O,-,0,0
Cn1cnc(CCNC(=O)C[C@H]2CC[C@H]3[C@@H](COC[C@H](O)CN3C(=O)Nc3ccc(Cl)cc3)O2)c1,-,0,0
COc1cccc(-c2cnc3c(c2)C(=O)N([C@@H](C)CO)C[C@@H](C)[C@H](CN(C)C(=O)Nc2ccccc2F)O3)c1,0,0,-
C[C@H]1CN([C@@H](C)CO)C(=O)Cc2cc(NC(=O)C3CC3)ccc2O[C@@H]1CN(C)Cc1ccc(Cl)c(Cl)c1,0,0,0
C[C@@H]1CCCCO[C@@H](CN(C)S(=O)(=O)c2cccs2)[C@@H](C)CN([C@@H](C)CO)C(=O)c2cc(NS(=O)(=O)c3ccc(Cl)cc3)ccc2O1,-,0,0
SMILES,C diff HTS,Pf Dd2 growth,T cruzi growth
C[C@@H]1CN([C@H](C)CO)C(=O)c2cc(NC(=O)Cc3ccccc3)ccc2O[C@@H](C)CCCCO[C@@H]1CN(C)S(=O)(=O)c1cccs1,0,-81,0
C[C@H](CO)N1C[C@H](C)[C@H](CN(C)Cc2ccc(C(=O)Nc3ccccc3N)cc2)Oc2ccc(NS(=O)(=O)c3ccc(Cl)cc3)cc2CC1=O,0,-83,-
COc1ccccc1NC(=O)N1CC(=O)N2[C@H](CO)[C@@H](c3ccc(C#CC(C)C)cc3)[C@H]2C1,0,0,-
C[C@@H]1CN([C@H](C)CO)C(=O)Cc2cc(NC(=O)C3CC3)ccc2O[C@H]1CN(C)Cc1ccc(-c2ccccc2)cc1,0,0,0
C[C@@H]1CN([C@@H](C)CO)C(=O)c2cc(NC(=O)c3ccncc3)ccc2O[C@@H](C)CCCCO[C@H]1CN(C)S(=O)(=O)c1cn(C)cn1,0,0,0
OC[C@H]1[C@@H](c2ccc(-c3ccccc3F)cc2)[C@H]2CN(Cc3cccnc3)CCCCN21,0,0,0
